Test results: PubChem BioAssay (NCI)
About 79,000 compounds went through this panel and 15% of them were active in at least one assay; those are over-represented in the sample as a whole. Unmarked numbers belong to inactive results. Active and inactive are the calls of the source. No stated cut-off is given here; in the data, active means growth inhibition above about 70%; inactive means the rest. Where a SMILES comes first, the peptide text is derived from it. The star is where a group is joined. Cbz = O=C(OCc1ccccc1)*

Columns and labels:
[1] = NCI Yeast Anticancer Drug Screen. Data for the rad50 strain (AID 155);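 further: 0% = growth of vehicle-only cultures of the same strain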; conditions: S. cerevisiae rad50 strain growth inhibition; at 50.0 µM; active compounds read high
In short: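 Vehicle-treated cultures provide the reference for the growth inhibition reported for compound-exposed, repair-deficient yeast.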

[2] = NCI Yeast Anticancer Drug Screen. Data for the mec2-1 strain (AID 157); conditions: S. cerevisiae mec2-1 strain, at 50.0 µM, active compounds read high
In short: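 Strain: mec2-1 (DNA repair/cell cycle alteration). Compound exposure, then growth measured; inhibition expressed relative to vehicle.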

[3] = NCI Yeast Anticancer Drug Screen. Data for the sgs1 mgt1 strain (AID 161);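 further: 0% = growth of cultures given vehicle only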; conditions: S. cerevisiae sgs1 mgt1 strain, at 50.0 µM, active compounds read high
In short: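 Read-out: growth inhibition vs vehicle controls. Cells: mutant yeast strain deficient in DNA damage repair.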

[4] = NCI Yeast Anticancer Drug Screen. Data for the cln2 rad14 strain (AID 165);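 further: 0% = growth equal to vehicle treated cultures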; conditions: S. cerevisiae cln2 rad14 strain, at 50.0 µM, active compounds read high
In short: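 Compounds are applied to the cln2 rad14 yeast strain, and growth is then compared with that of vehicle-treated cultures to give inhibition.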

[5] = NCI Yeast Anticancer Drug Screen. Data for the bub3 strain (AID 167); conditions: S. cerevisiae bub3 mutant strain, at 50.0 µM, active compounds read high
In short: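 Mutant yeast screening strain plus compound; vehicle-treated cultures serve as the 0% inhibition reference.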

[6] = NCI Yeast Anticancer Drug Screen. Data for the mlh1 rad18 strain (AID 175); conditions: S. cerevisiae mlh1 rad18 strain growth inhibition; at 50.0 µM; active compounds read high
In short: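 Read-out is yeast growth inhibition, calculated against vehicle-only controls. The compound was applied to a strain engineered with DNA damage repair alterations.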

| Compound | growth inhibition [1] | growth inhibition [2] | growth inhibition [3] | growth inhibition [4] | growth inhibition [5] | growth inhibition [6] |
| --- | --- | --- | --- | --- | --- | --- |
| O=C(O)c1cc(C(=O)Nc2cccc3ccccc23)c(C(=O)O)cc1C(=O)Nc1cccc2ccccc12 | 14.6% | 24.1% | 17.6% | -5.4% | 6.4% | 22.8% |
| O=C1CCC2(CC1)SCCCS2 | -0.6% | -21.5% | -16.1% | 20.9% | -7.3% | -17.1% |
| CN(C)c1ccc(N2C(=S)SC(=Nc3ccccc3)C2=Nc2ccccc2)cc1 | -6% | -13.6% | -10.8% | 7.05% | -1.5% | 3.45% |
| c1ccc(COc2ccc(OCc3ccccc3)cc2)cc1 | -1.5% | 3.8% | 13.1% | -31.6% | -10.2% | 3% |
| CCOC(=O)C(C)NC(=O)C(C)NC(=O)C(C)NC(=O)C(C)NC(=O)C(C)NC(=O)C(C)NC(=O)C(C)NC(=O)OCc1ccccc1 (stereo unspecified) (Cbz-AAAAAAA-OEt; configuration not given here) | -16.2% | -23.4% | -21.4% | 16.6% | 5.4% | -8.45% |
| Brc1cccc2c(SCCCCCCSc3c4ccccc4nc4c(Br)cccc34)c3ccccc3nc12 | 3.1% | -16.1% | -18.8% | -52.5% | -21% | 5.85% |
| COC(=O)CCc1nc2ccccc2c(=O)[nH]1 | 6.45% | 1.05% | -6.05% | -35.8% | -14.9% | -12.4% |
| COc1cccc(C=Nc2cc(C)ccn2)c1O.COc1cccc(C=Nc2cc(C)ccn2)c1O.[Cu] | 3.45% | -7.75% | 9.75% | 14.2% | -11.6% | 38.6% |
| CC(=O)OCc1cocc1COC(C)=O | -17.2% | -36% | 20.4% | -3.2% | -4.1% | 8.3% |
| CC1=C(C(=O)NCc2ccccc2)C(c2ccc([N+](=O)[O-])cc2)C(C(=O)NCc2ccccc2)=C(C)N1 | -10.6% | -15.2% | 1.5% | 4.4% | -4.8% | -23.8% |
| CC(=O)Oc1cc(Cl)c(Cl)cc1Cl | 19.9% | 29.9% | -5.65% | -30.4% | -16.4% | -2.1% |
| CC([C@H](c1ccccc1)C1CCC(C(N)=O)(N2CCOCC2)C1)[N+](=O)[O-] (stereo partly specified) | 5.8% | 7.9% | 12.3% | 39.1% | 4.45% | 9.85% |
| O=C1c2ccccc2C(=O)N1Cc1ccccc1 | 3.55% | -16.9% | 6.6% | 27.4% | 0.45% | 6.7% |
| O=C1C(NCCc2ccc(O)c(O)c2)=CC(=O)c2ncccc21 | 35.5% | 34.6% | 32.1% | 24.1% | 6.3% | -5.35% |
| COc1ccc(C(N)C(=O)O)cc1 (stereo unspecified) | -17.4% | -9.4% | -6.8% | -21.6% | -12.5% | -10.9% |
| O=C(CC(=O)Nc1ccccc1)N/N=C/c1cc(N=Nc2ccc(Br)cc2)ccc1O | 16.4% | 24.9% | 53% | 4.65% | 0.2% | 29% |
| CN(C)C1C(CO)OC(n2cnc3c(N)ncnc32)C1O (stereo unspecified) | 21.2% | 12.8% | -19.4% | 22% | -11.8% | -82.2% |
| C[C@@]1(CO)CCc2c(c3ccccc3oc2=O)O1 | 2.2% | 6.45% | 9.55% | 8% | 1.8% | -6.35% |
| COc1cccc(/C=N/N(C)c2c([N+](=O)[O-])cc(C(F)(F)F)cc2[N+](=O)[O-])c1O | -1.3% | -17.3% | -16.6% | 14.1% | 3.7% | -5.8% |
| CCSCC(N)C(=O)O (stereo unspecified) | -16.1% | 2.5% | 7.45% | -7.25% | 3.35% | -9% |
| CCCCN=C1NS(=O)(=O)c2ccccc21 | 15.5% | -11.5% | 13.2% | -8.15% | 0% | -0.6% |

| Compound | growth inhibition [1] | growth inhibition [2] | growth inhibition [3] | growth inhibition [4] | growth inhibition [5] | growth inhibition [6] |
| --- | --- | --- | --- | --- | --- | --- |
| CCOC(=O)C(C(=O)OCC)C(C(=O)OCC)C(=O)OCC | -22.7% | 4.45% | -6.2% | -9.65% | -14.5% | -9.05% |
| COc1ccc(CC(N)C(=O)OC(C)C)cc1 (stereo unspecified) | -16.3% | -12.3% | -5.05% | -36% | 11% | 1.4% |
| O=C(/C=C/c1ccccc1)N(Cc1ccccc1)c1ccccc1 | 94.3% (active) | 96.7% (active) | 96.7% (active) | 93.5% (active) | 95.2% (active) | 95.6% (active) |
| C#Cc1nc(N)c2ncn(C3OC(COS(N)(=O)=O)C(O)C3O)c2n1 (stereo unspecified) | 17.1% | 32.5% | 7.9% | 28.4% | 10.3% | 10.6% |
| Cc1noc(-c2ccccc2)c1N=Nc1ccccc1 | 11.6% | 12.1% | 28.1% | -34.2% | 45.1% | 28.5% |
| Cc1ccccc1N=C(N)NC#N | -14% | -31.9% | -15.1% | -4.65% | -13.2% | -49.7% |
| OC1c2c(ccc3ccccc23)CCC1N1CCCCC1 (stereo unspecified) | 12.6% | -4.45% | 0.9% | -34.5% | -13.4% | -5% |
| OC1(c2ccccc2)CCCN(Cc2ccccc2)C1 (stereo unspecified) | 3.75% | 7% | 6.6% | -17.4% | 14.6% | 15.8% |
| Cc1ccc(C)c(NC(=O)NCc2ccc(Cl)cc2)c1 | -7.65% | -41.2% | -11.4% | 13.2% | -58.1% | 10.2% |
| CN(C)c1ccc(N=C(C#CC#Cc2ccccc2)c2ccccc2)cc1 | 3.85% | -4% | 7.55% | -42.4% | -19.4% | 24.8% |
| COc1ccc2c(c1)CCCN1Cc3cc(OC)c(OC)cc3CC21 (stereo unspecified) | -29.7% | 8.65% | -33.8% | 14% | -1.1% | -3.9% |
| O=C(O)c1cccc(CO)c1O | 3.25% | -10.5% | -12.7% | -17.4% | 6.75% | 4.4% |
| CC(=O)c1c(Cl)cc(Cl)c(Cl)c1Cc1c(Cl)c(Cl)cc(Cl)c1C(C)=O | 9.5% | 9.8% | 7% | 18.2% | 5.95% | 9.55% |
| CN(C)Cc1onc(-c2c(Cl)cccc2Cl)c1C(=O)O | 1.3% | 8.2% | -9.95% | 6.05% | 21.2% | 8.4% |
| CO/C=C/CCCNCc1ccccc1 | -4.5% | -27.4% | 20.6% | 9.7% | 6.3% | 1.2% |
| CCOC(=O)C1C(NNC(N)=O)CN(C(=O)OCC)C1C(=O)OCC (stereo unspecified) | -9.2% | -5.8% | -15.9% | 0.4% | 8.45% | 10.4% |
| CC1=C(C#N)C(=N)OC1(C)C1CC(=O)C=CC1=O (stereo unspecified) | -11.5% | 27.4% | 7.9% | 20.5% | 4.55% | 4.6% |
| OCCOc1c(Cl)c(C(Cl)(Cl)Cl)nc2ccccc12 | 84.2% (active) | 95.3% (active) | 91% (active) | 46% | 94% (active) | 94.3% (active) |
| Nc1ccc(C(=O)NN2C(=O)C(Cl)C2c2cc(Br)ccc2O)cc1 (stereo unspecified) | 29.1% | 11.6% | 30.7% | -32.1% | 29.1% | 10.8% |
| Cc1ccc2c(c1)CCCN2 | 7.2% | 11.2% | 4.65% | 21.6% | 9.8% | 7.55% |
